Source: PubChem BioAssay
SW480 rereplic = DNA re-replication induction in SW480 cells; SW480 DNA re-replication, Hoechst DNA content imaging, 48 h; Potency, µM (series often up to 46.1 µM), for the others: at the highest dose re-replication activation, actives largely listed as activators; 340,000 compounds, 1.8% hits; further: % of control where 0% means no effect; nearly all actives have a fitted effect of over 55% in size
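Cells (250 per well) received 23 nL compound or DMSO by pin tool and were kept 48 hr at 37 C, 5% CO2. Nuclei were then stained with Hoechst for 40 min and scanned for DNA content.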
VP16 counter = inhibits Gal4-VP16 luciferase reporter, ROR gamma counter-screen | Potency, µM (titrated, usually from 53.6 µM), for the others: top-dose activity, negative = inhibition, usual class: inhibitors | 310,000 compounds, 3.5% hits | Drosophila S2 Gal4-VP16 UAS-luciferase, luminescence, 20 h | AID 2546;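 further: Gal4-VP16 expression switched on by copper sulfate through the metallothionein promoter; on the % scale 0 is the no-effect control and ±100 the full control effect; nearly all actives have a fitted effect of over 50% in size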
MCF10A rereplic = DNA re-replication induction in MCF 10a cells; MCF 10A DNA re-replication, Hoechst nuclear intensity, 48 h; Potency, µM (highest dose often 46.1 µM), for inactives: at the highest dose activity, positive = re-replication, actives largely listed as activators; 350,000 compounds, 2.9% hits; further: % of control where 0% means no effect; nearly all actives have a fitted effect of over 50% in size
ELG1 DNA repair = inhibitors of ELG1-dependent DNA repair in HEK293T cells | HEK293T ELG1-luciferase reporter, luminescence, 16 h; DNA damage induced by 5-fluorouridine | Potency, µM (series often up to 46.1 µM), for the others: at the top dose activity change, negative = inhibition, usual class: inhibitors | 330,000 compounds, 2.3% hits | AID 504467; further: on the % scale 0 is the no-effect control and ±100 the full control effect; nearly all actives have a fitted effect of over 55% in size
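Quantitative HTS, concentration-response format. 2,000 cells/well co-treated with 5-fluorouridine and compound, 16 hr in 5% CO2 at 37 °C; ONE-Glo luminescence read after 30 min.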
RORg inh = blocks mouse ROR gamma transcriptional activity. P51450. Drosophila S2 Gal4-RORgamma UAS-luciferase reporter, 20 h. Potency, µM (titrated, usually from 53.6 µM), for inactives: top-dose activity change, negative = inhibition, usual class: inhibitors. 310,000 compounds, 5.4% hits. AID 2551; further: on the % scale 0 is the no-effect control and ±100 the full control effect; nearly all actives have a fitted effect of over 60% in size
Target sequence (P51450 whole entry, looked up, the tested form may be a part): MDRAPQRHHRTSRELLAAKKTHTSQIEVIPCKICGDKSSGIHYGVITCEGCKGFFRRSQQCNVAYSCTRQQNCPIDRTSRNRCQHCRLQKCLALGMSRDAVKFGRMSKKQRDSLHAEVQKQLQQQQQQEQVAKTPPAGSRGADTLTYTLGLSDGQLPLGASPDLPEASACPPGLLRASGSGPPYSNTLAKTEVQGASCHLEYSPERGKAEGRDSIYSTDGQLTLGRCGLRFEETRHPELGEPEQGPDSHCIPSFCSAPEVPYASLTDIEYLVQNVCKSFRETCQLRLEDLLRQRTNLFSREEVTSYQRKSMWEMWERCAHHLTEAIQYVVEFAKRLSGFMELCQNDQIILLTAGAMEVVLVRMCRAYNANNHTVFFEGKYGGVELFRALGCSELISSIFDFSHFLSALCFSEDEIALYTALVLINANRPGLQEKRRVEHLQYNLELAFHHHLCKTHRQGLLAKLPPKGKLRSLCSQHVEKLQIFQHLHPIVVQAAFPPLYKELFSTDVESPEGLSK
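Read-out: Photinus luciferase luminescence; inhibitors lower reporter signal. Insect Schneider cells with Gal4-ROR gamma fusion under metallothionein promoter, UAS reporter; 700 uM final copper sulfate induction, 20 hr, ambient temperature.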
Active calls of the source: *; u = inconclusive; x = no result given; [ ] = remark or other dose. In the library only some 10% were active in any assay of this set; here they are far more common. The call rests on the fitted dose curve; in most records, active means well fitted curve in the direction sought with a large enough effect; inconclusive means small, poorly fitted or top-dose-only effect, or another doubt; inactive means no such curve, though single readings can be large; an effect the other way counts as inactive or inconclusive. Potency means the concentration at half of the fitted maximal effect.

SMILES	SW480 rereplic	VP16 counter	MCF10A rereplic	ELG1 DNA repair	RORg inh
COc1cc(NC(=O)c2ccc(C)cc2)ccc1NC(=O)c1cc2ccccc2o1	3.0%	0.4%	23.9%	u	-9.1%
CCC(=O)Nc1cccc2cccnc12	-39.0%	-12.5%[10 µM]	3.0%	u	-17.8%
Cc1ccccc1N1CC(O)(c2cccs2)[N+]2=C1CCCC2 (centres undefined)	6.3%	-7.0%	u	u	0.0%
O=C(c1ccc(Oc2cc(Cl)cc(Cl)c2)o1)N1CCCCC1	-4.0%	8.8%	8.0%	2.1%	9.9%
CCOC(=O)/C(N=Nc1ccc(C(=O)O)cc1[N+](=O)[O-])=C(\C)O	-66.5%	-0.2%	3.66µM*	7.5%	u
O=C(CN1C(=O)CCC1=O)Nc1nc(-c2ccccn2)cs1	-3.3%	-13.8%	9.3%	-16.3%	-18.0%
O=C1C=Cc2ccccc2/C1=C/c1[nH]c(=O)[nH]c1O	15.3%	u	22.4%	1.0%	6.31µM*
CC(=O)c1cccc(NC(=S)NC(=O)c2cncc(Br)c2)c1	4.6%	17.8µM*	-1.2%	u	10µM*
S=C1Cc2ccccc2N1	u	-92.2%	u	u	u
CCOc1ccc(Br)cc1S(=O)(=O)NC1CC(C)(C)NC(C)(C)C1	0.517µM*	-0.6%	12.8%	7.5%	-26.7%
Cc1cccc(NC(=S)N(CCCN2CCOCC2)Cc2cn(C)c3ccccc23)c1	u	-22.5%	u	u	11.2µM*
CC(C(=O)NC1CCCC1)N(C(=O)Cn1nnc(-c2ccc(F)cc2)n1)c1ccccc1F (centres undefined)	-18.2%	-2.7%	19.3%	16.4µM*	u
COc1ccc(COC(=O)N/N=C2/C[C@@H](O)[C@@H](O)[C@@H]3[C@@H]4C(=O)N(C(C)(C)C)C(=O)[C@H]4CC[C@@H]23)cc1	x	-8.5%[10 µM]	x	x	10.1%[10 µM]
Cc1cc(C)cc(NC(=S)N2CCC(c3nc4ccccc4s3)CC2)c1	-5.4%	11.2µM*	-5.2%	-4.0%	4.47µM*
O=[N+]([O-])c1ccc(C(O)C(CO)NC(=S)Nc2ccccc2)cc1 (centres undefined)	-1.7%	0.3%	-1.0%	8.2µM*	9.4%
O=C(NCc1ccccn1)c1ccc(/C=N/O)nc1	0.0%	-10.4%	-1.7%	-1.3%	-6.5%
Cc1cc(C(C)C)n2c(nc3ccccc32)c1C#N	x	0.5%	x	-5.9%	-4.6%
O=C(NCCCn1ccnc1)C1CCN(S(=O)(=O)c2cc([N+](=O)[O-])ccc2Cl)CC1	3.4%	x	20.3%	-7.0%	x
CCN(C(=O)CSc1nc2ccccc2c(=O)n1C(C)COC)C1CCS(=O)(=O)C1 (centres undefined)	-93.7%	4.2%	-4.0%	-2.5%	36.6%
COc1ccccc1NC(=O)c1c(C)nc2ccccc2c1C(=O)O	-21.5%	-25.5%	-11.2%	14.5%	12.4%
COCCN(C(=S)Nc1cccc(C)c1C)C(C)c1ccco1 (centres undefined)	1.1%	u	8.3%	17.0%	11.2µM*
CCOC(=O)C1CCN(S(=O)(=O)c2cccc(-c3cn4cccnc4n3)c2)CC1	-6.0%	u	-10.1%	13µM*	42.6%
CCN1C(=O)S/C(=C/c2c(OCc3ccc(C(=O)O)cc3)ccc3ccccc23)C1=O	-404.6%	3.9%	6.51µM*	u	11.2%
CCOC(=O)c1ccc(S(=O)(=O)N2CCN(C/C=C/c3ccccc3)CC2)cc1	-12.1%	x	8.4%	u	x
CCc1ccc(NS(=O)(=O)c2cc3[nH]c(=O)c(=O)[nH]c3cc2C)cc1	-3.1%	-3.5%	-4.0%	u	-6.5%
SMILES	SW480 rereplic	VP16 counter	MCF10A rereplic	ELG1 DNA repair	RORg inh
COc1cc(-c2noc(C)c2C#Cc2ccc(N)cc2)cc(OC)c1OC	1.16µM*	4.0%	u	-2.0%	18.6%
CC(C)c1ccc([N+](=O)[O-])cc1S(=O)(=O)N1CCN(C)CC1	u	3.6%	0.6%	-11.5%	3.9%
CCN(CC)C(=O)c1sc(NC(=O)c2ccc(C)c([N+](=O)[O-])c2)c(C#N)c1C	-5.6%	0.1%	5.6%	-26.6%	u
Cc1ccc2nc3c(cc2c1)c(NC(=O)C1CCCO1)nn3CC(C)C (centres undefined)	u	7.9%	-178.9%[0.0737 µM]	u	-11.7%
CC(C)=CCC/C(C)=C/CO/N=C1/C[C@@H](O)[C@@H](O)[C@@H]2[C@@H]3C(=O)N([C@@H](C)c4ccccc4)C(=O)[C@H]3CC[C@@H]12	x	14.7%[10 µM]	x	x	-4.3%[10 µM]
Cc1cc(C)n(-c2ccc(C(=O)Nc3ccc(C)c(S(=O)(=O)N(C)C)c3)cc2)n1	2.1%	17.8µM*	-7.1%	18.4µM*	-34.1%
COc1ccc(C(=O)CSc2nc(-c3ccccn3)nc(C)c2Cl)cc1	u	u	u	16.4µM*	2.82µM*
Fc1ccc(C(c2nnnn2C2CCCCC2)N2CCCC2)cc1 (centres undefined)	-7.3%	-0.8%	2.2%	12.3%	5.9%
CN(C)S(=O)(=O)c1cccc(NC(=O)/C=C/c2ccc(S(=O)(=O)N3CCOCC3)cc2)c1	1.6%	x	u	23.1µM*	x
CCc1ccc(NC(=O)CNC(=O)[C@@H]2Cc3ccccc3CN2C(=O)OC(C)(C)C)cc1	-6.5%	-11.2%	-2.6%	15.0%	22.6%
CN(c1ncnc(N)c1[N+](=O)[O-])C1CCS(=O)(=O)C1 (centres undefined)	-64.1%	-10.0%	0.0%	u	-30.9%
CCc1c(C)c(C#N)c2nc3ccccc3n2c1NCCOC	u	-7.3%	u	u	-26.1%
O=C(Nc1ccc(N2CCOCC2)cc1)c1cccc(S(=O)(=O)N2CCCCC2)c1	-1.6%	u	4.5%	16.4µM*	-36.3%
O=C(COC(=O)c1ccc2c(c1)C(=O)N(c1cccc3ncccc13)C2=O)c1ccc(Cl)cc1	u	u	6.51µM*	-16.8%	u
CCOC(=O)C1C(C(=O)OC)=C(CC(C)C)c2ccccc2N1S(=O)(=O)C(F)(F)F (centres undefined)	x	4.8%	x	x	34.4%
O=C(CCCSc1ccccc1)Nc1nc(-c2ccco2)c(-c2ccco2)s1	0.5%	u	14.6µM*	u	-27.1%
COc1ccc(C(CNC(=O)CN2C(=O)NC3(CCCC3)C2=O)N(C)C)cc1 (centres undefined)	3.2%	5.4%	-0.3%	u	10.5%
CCCCNC(=S)NNC(=O)c1csc2c1CCC(C)C2 (centres undefined)	3.3%	-19.2%	5.0%	-15.2%	u
CCc1c(C)c(C#N)c2nc3ccccc3n2c1Cl	x	7.3%	x	u	2.82µM*
CN(Cc1ccccc1)Cc1nc2scc(-c3ccccc3)c2c(=O)[nH]1	1.0%	u	20.9%	u	3.16µM*
Cc1cc(-c2ccco2)c(C#N)c2nc3ccccc3n12	8.5%	u	18.4µM*	8.9%	u
COc1ccc(Nc2nc(-c3ccccc3)nc3ccccc23)c(OC)c1	u	-3.0%	u	u	-17.4%
